NR2F2 inh: blocks human COUP-TFII nuclear receptor | P24468 | HEK293T NGFI-A luciferase reporter, luminescence | inhibition, % at 8.6 µM | actives 0.7% (n = 370,000) | AID 686940;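 active = inhibition above a per-plate cutoff, mean inhibition of test wells between control levels plus 3 SD, cut at about 38% in these data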;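 also: cells cotransfected with COUP-TFII expression vector driving the NGFI-A reporter; 0% = median of COUP-TF2 test wells and 100% = reporter-only cells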
Target sequence (P24468 whole entry, looked up): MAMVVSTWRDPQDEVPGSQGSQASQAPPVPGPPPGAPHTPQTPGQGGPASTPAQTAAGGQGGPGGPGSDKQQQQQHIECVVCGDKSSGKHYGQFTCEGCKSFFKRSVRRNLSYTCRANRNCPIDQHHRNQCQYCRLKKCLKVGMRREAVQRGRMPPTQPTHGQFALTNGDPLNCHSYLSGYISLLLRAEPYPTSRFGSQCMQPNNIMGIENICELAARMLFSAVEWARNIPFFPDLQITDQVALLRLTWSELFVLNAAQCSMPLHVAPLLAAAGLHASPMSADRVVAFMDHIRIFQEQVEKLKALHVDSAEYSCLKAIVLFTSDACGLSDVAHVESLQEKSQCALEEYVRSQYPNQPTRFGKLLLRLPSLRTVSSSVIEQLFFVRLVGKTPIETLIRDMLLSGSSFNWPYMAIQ
Cardio protect: protects H9c2 cardiomyocytes from peroxide injury | actives 0.63% (n = 360,000) | H2O2 injury protection, ATPLite, 2 h | protection from H2O2 cell death, % at 20 µM;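 active = compounds giving at least 50% protection of heart cells from peroxide-induced death in the single-dose screen, raw or plate-pattern-corrected value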;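 also: 0% = DMSO wells with peroxide and 100% = DMSO wells without peroxide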
697 NFkB inh: inhibitors of the PMA/ionomycin-induced NF-kB reporter in 697 B cells; 697 B-cell NF-kB luciferase reporter, 16 h; inhibition, % at 4 µM; actives 0.33% (n = 330,000); AID 435022; in the data active = inhibition above about 35%
Jurkat NFkB inh: inhibitors of the PMA/ionomycin-induced NF-kB reporter in Jurkat cells; PMA/ionomycin-induced NF-kB luciferase reporter, luminescence; inhibition, % at 4 µM; actives 0.53% (n = 330,000); in the data active = inhibition above about 50%
H9c2 TAG inh: reduces triacylglycerol accumulation in H9c2 cells | actives 0.66% (n = 230,000) | inhibition, % at 12.5 µM | Nile Red lipid (TAG) fluorescence; cells loaded with 200 µM oleic acid;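 active = pattern-corrected inhibition of lipid staining of at least 50% with the nuclear-stain viability signal not falling by more than 50%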;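 also: 0% = DMSO wells and 100% = triacsin C control wells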
Gli-Sufu block: Gli-Sufu pathway antagonism; AID 588413; actives 0.74% (n = 340,000); Sufu-KO-LIGHT fibroblasts, Gli luciferase reporter luminescence; inhibition, % at 5 µM;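 active = inhibition above about 55%, limit read from the data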;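 also: 0% = DMSO-treated cells and 100% = wells with medium but no cells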
Gli antag conf: Gli-SUFU antagonism confirmation, single concentration | shares compounds with Gli-Sufu block | Sufu-KO-LIGHT cells, Gli luciferase reporter, luminescence | inhibition, % at 5 µM | actives 40% (n = 2,500) | AID 602428;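 active = mean inhibition at 5 µM reaching about 45%, limit read from the data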;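 also: plate controls were DMSO-treated cells for no effect and wells lacking cells for full effect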
Gli cytotox: cytotoxicity counter-screen for Gli-SUFU antagonists | shares compounds with Gli-Sufu block | Sufu-KO-LIGHT cells cytotoxicity, ATP luminescence | cytotoxicity, % at 5 µM | actives 32% (n = 2,500);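 active = mean cytotoxicity at 5 µM above about 25%, limit read from the data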;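 also: cells exposed to compound overnight for roughly 16 to 18 hours; plate controls were DMSO wells with cells for no effect and medium without cells for full effect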
Wnt3a cs: counter-screen for Gli-SUFU antagonists: Wnt3a reporter inhibition; shares compounds with Gli-Sufu block; inhibition, % at 6.25 µM; AID 651995; Wnt-LIGHT cells, Wnt3a-driven luciferase reporter, luminescence; actives 20% (n = 2,500);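 active = mean inhibition above about 25%, limit read from the data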
* = called active by the depositor. Hits are enriched below; roughly 2.6% of the tested compounds scored in any of these assays.

Results for O=C(/C=C/c1ccccc1)Nc1cc(NC(=O)/C=C/c2ccccc2)cc(C(=O)O)c1 ?
NR2F2 inh: 0; Cardio protect: 6; 697 NFkB inh: 21; Jurkat NFkB inh: 5; H9c2 TAG inh: 5; Gli-Sufu block: 7

Results for O=C(Nc1ccc(F)cc1)OCc1cn(Cc2ccccc2Cl)nn1 ?
NR2F2 inh: -4

Results for CCn1c(C)nc2cc(-c3nnc(-c4c(-c5ccccc5)noc4C)o3)ccc21 ?
NR2F2 inh: 1; Cardio protect: 0; 697 NFkB inh: 2; Jurkat NFkB inh: 0; Gli-Sufu block: 70*; Gli antag conf: 77*; Gli cytotox: 17; Wnt3a cs: 18

What do the screens show for `CCOC(=O)c1c(C)[nH]c(C)c1S(=O)(=O)N(C)CC(=O)NCc1cccc(C)c1`?
NR2F2 inh: -12; Cardio protect: 0; 697 NFkB inh: -5; Jurkat NFkB inh: 9; Gli-Sufu block: 51; Gli antag conf: 5; Gli cytotox: -4; Wnt3a cs: -23

What do the screens show for `CCN(CCCNC(=O)c1cc2c(-c3cccc(OC)c3)nn(C)c2s1)Cc1ccccc1`?
NR2F2 inh: -5; Cardio protect: 0; 697 NFkB inh: -6; Jurkat NFkB inh: 2; Gli-Sufu block: 59*; Gli antag conf: 16; Gli cytotox: 7; Wnt3a cs: -31

What do the screens show for `COc1ccc(-c2cc(C(=O)N3CCCCCC3)c3ccccc3n2)cc1`?
NR2F2 inh: -6; Cardio protect: -4; 697 NFkB inh: -27; Jurkat NFkB inh: -9; H9c2 TAG inh: 8; Gli-Sufu block: 50; Gli antag conf: 16; Gli cytotox: 22; Wnt3a cs: -11

Results for Cc1cc(-c2n[nH]c(=S)n2N=Cc2ccc(-c3ccccc3)cc2)n[nH]1 ?
NR2F2 inh: 5

How did Cc1ccc(C)[n+](CC(=O)c2ccc(-c3ccccc3)cc2)c1 do in these assays?
NR2F2 inh: 1; Cardio protect: -18; 697 NFkB inh: -9; Jurkat NFkB inh: 19; H9c2 TAG inh: -5; Gli-Sufu block: 56*; Gli antag conf: 36; Gli cytotox: 16; Wnt3a cs: -21

Results for COc1ccc(CNC(=O)O[C@H]2CC[C@@]34CCCN3C(=O)CCC[C@H]4[C@H]2C)cc1 ?
NR2F2 inh: 8

How did COc1ccc(C(=O)C[n+]2cc(-c3ccc(OC)cc3)n3c2CCCC3)cc1 do in these assays?
NR2F2 inh: 2; Cardio protect: -21; 697 NFkB inh: -19; Jurkat NFkB inh: 37; H9c2 TAG inh: -19; Gli-Sufu block: 73*; Gli antag conf: 68*; Gli cytotox: 26*; Wnt3a cs: -4

Results for Cc1cc(SC#N)cc(C)c1NC(=O)CCl ?
NR2F2 inh: -11; Cardio protect: -9; 697 NFkB inh: 0; Jurkat NFkB inh: 21; H9c2 TAG inh: 8; Gli-Sufu block: 51; Gli antag conf: 46*; Gli cytotox: 50*; Wnt3a cs: 19

How did CN(C)/C=C(\C#N)S(=O)(=O)c1ccc(Cl)cc1 do in these assays?
NR2F2 inh: 9; Cardio protect: 19; 697 NFkB inh: 8; Jurkat NFkB inh: 5; H9c2 TAG inh: -2; Gli-Sufu block: 2

What do the screens show for `CC[C@]12c3[nH]c4cc(CCC(=O)N(C)C)ccc4c3CCN1C(=O)[C@@H](CC(=O)NC/C=C(\C)CCC=C(C)C)C[C@@H]2C(=O)N1CCN(C(=O)C2CC2)CC1`?
NR2F2 inh: -12; Cardio protect: -12; 697 NFkB inh: 18; H9c2 TAG inh: -11; Gli-Sufu block: 53; Gli antag conf: 54*; Gli cytotox: 29*; Wnt3a cs: -23

How did CCC(=O)Nc1cccc(-n2nnnc2SCC(=O)N2CCCCC2)c1 do in these assays?
NR2F2 inh: -12; Cardio protect: -11; 697 NFkB inh: -1; Jurkat NFkB inh: -15; H9c2 TAG inh: -6; Gli-Sufu block: 59*; Gli antag conf: 7; Gli cytotox: 15; Wnt3a cs: 1

What do the screens show for `O=C(NCc1ccccc1)[C@H]1CCCN1C(=O)[C@H]1CCCN1C(=O)c1ccc(F)cc1F`?
NR2F2 inh: 4

Assay outcomes from PubChem BioAssay.
